From PubChem BioAssay (NCATS)
Results filed as inconclusive are left out. More than one record can exist for a structure, and the calls need not agree. Activity calls are given as the source filed them. Unless noted, calls come from the whole dose curve; as a rule, active = well fitted curve in the direction sought with a large enough effect; inconclusive = small, poorly fitted or top-dose-only effect, or another doubt; inactive = no such curve, though single readings can be large; an effect the other way counts as inactive or inconclusive.

Experiments:
[1] = target: Thioredoxin reductase 1, cytoplasmic (Rattus norvegicus) (UniProt O89049); test: qHTS Assay for Inhibitors of Mammalian Selenoprotein Thioredoxin Reductase 1 (TrxR1) (AID 488773); conditions: Potency: inhibition;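 note: drop in NADPH fluorescence over an 8 min run after selenite addition; series mostly up to about 57 µM; % is set by controls: 0 for no effect and ±100 for the full control effect; nearly all actives have a fitted effect of over 40% in size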
Procedure, shortened: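 Inhibition is scored from the loss of NADPH fluorescence between first and last reads of an 8-min kinetic run. Selenite (400 uM) was the substrate, added after 15 min compound preincubation at room temperature.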

[2] = target: Flap endonuclease 1 (Homo sapiens) (UniProt P39748); test: qHTS Validation Assay for the Inhibitors of Human Flap endonuclease 1 (FEN1) (AID 488816); note: % is set by controls: 0 for no effect and ±100 for the full control effect
Procedure, shortened: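 Enzyme reagent 10 nM; cpds pinned; 15 min RT preinc.; substrate 50 nM final; reads t=0 and 15 min; no-enzyme buffer wells as neg. control; normalized data, 4-parameter Hill fit.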

[3] = target: M-phase phosphoprotein 8 (Homo sapiens) (UniProt Q99549); test: qHTS Validation Assay for Inhibitors for MPP8 Chromodomain Interactions with Methylated Histone Tails (AID 488949); note: nearly all actives have a fitted effect of over 55% in size; note: potency is the fitted concentration of half-maximal effect
Procedure, shortened: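 AlphaScreen proximity signal from streptavidin donor and Ni-chelate acceptor beads (10 ug/mL each) reported binding of MPP8 to trimethyl-K9 H3(1-18) peptide, both at 50 nM. The complex formed 30 min before a 30 min compound exposure at room temperature, in PBS pH 7.4.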

[4] = target: Thyrotropin receptor (Homo sapiens) (UniProt P16473); test: qHTS Assay for Antagonists of the Thyroid Stimulating Hormone Receptor (AID 488980); note: series mostly up to about 58 µM; 0% is about no effect
Procedure, shortened: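 Inhibition of cAMP raised by EC80 TSH (4 nM final) was read by HTRF, with lysate cAMP competing against cAMP-d2 for cryptate antibody after 30 min at room temperature. The cells were transfected HEK293 held in phosphodiesterase inhibitor RO 20-1724 at 70 uM.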

[5] = target: D(1A) dopamine receptor (Homo sapiens) (UniProt P21728); test: HTS Assay for Allosteric Agonists of the Human D1 Dopamine Receptor: Primary Screen for Agonists (AID 488981); note: potency is the fitted concentration of half-maximal effect; for activation: 0% is about no effect
Procedure, shortened: (§1)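 Tetracycline-induced HEK293 Trex D1 cells with forced coupling to calcium, loaded with no-wash calcium dye; kinetic fluorescence read 180 s after compound addition for agonism, then a further 180 s after an EC20 dopamine challenge for potentiation.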

[6] = target: D(1A) dopamine receptor (Homo sapiens) (UniProt P21728); test: HTS Assay for Allosteric Agonists of the Human D1 Dopamine Receptor: Primary Screen for Potentiators (AID 488982); note: 0% is about no effect
Procedure, shortened: as §1

[7] = target: D(1A) dopamine receptor (Homo sapiens) (UniProt P21728); test: HTS Assay for Allosteric Agonists of the Human D1 Dopamine Receptor: Primary Screen for Antagonists (AID 488983);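 note: calcium flux response to an EC80 dopamine challenge measured with no-wash dye; nearly all actives have a fitted effect of over 65% in size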; note: potency is the fitted concentration of half-maximal effect
Procedure, shortened: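 Kinetic fluorescence at 1 cycle/sec tracked intracellular calcium in force-coupled, tetracycline-inducible HEK293 T-REx D1 cells. Loss of response to an EC80 dopamine dose, given 180 s after compound, marked antagonists.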

[8] = target: Thyrotropin-releasing hormone receptor (Homo sapiens) (UniProt P34981); test: qHTS for Small Molecule Agonists and Allosteric Enhancers of Human TRH Receptor: Validation Screen for Agonists (AID 493127;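 active = calcium activation more than 3 SD above the typical response in the agonist read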;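 note: intracellular calcium rise by fluo-8 fluorescence before TRH EC20 addition; 0% is about no effect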); conditions: TRH receptor agonist cell assay; at 2 µM; stronger effect = higher value
Procedure, shortened: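 Compounds are added by online pintool to dye-loaded TRHR cells while fluorescence is recorded every second. A rise in calcium signal during the agonist read marks activation; a later 10 nM TRH addition (EC20) serves the separate enhancer mode.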

[9] = Nrf2 qHTS screen for inhibitors: Validation (AID 493153; active = well fitted inhibition curve with a large enough effect in the main read-out, with a control signal flat, not every such curve was filed as active); conditions: Potency: luciferase luminescence; viability change: measured here: cytotoxicity max response
Procedure, shortened: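 A549 ARE_Fluc, 5% FBS OPTI-MEM; cpd titration, 18-24 h, 37°C/5% CO2. Read 1: CellTiter-Fluor (Ex 405/Em 525), cytotox. Read 2: luciferase lum, Nrf2 activity.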

[10] = qHTS for Inhibitors of Cell Surface uPA Generation: Validation Assay (AID 493164);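 note: RAW 264.7 macrophage cells exposed to compound for 18 h; 0% is about no effect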
Procedure, shortened: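 ATP-Lite luminescence read-out: ATP remains high when uPA activity-dependent LF translocation into the cytoplasm is blocked. RAW 264.7 cells, 18 h compound exposure at 37 C; 7-point titration, 2.45 nM to 38.3 uM final.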

[11] = Validation screen for small molecules that induce DNA re-replication in SW480 colon adenocarcinoma cells (AID 504364); note: 0% is about no effect
Procedure, shortened: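 Image-based qHTS: compounds were incubated with SW480 cells for 48 hr, nuclei stained with Hoechst, and per-nucleus fluorescence intensity scanned to flag cells with excess DNA content.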

[12] = target: Peptidyl-prolyl cis-trans isomerase NIMA-interacting 1 (Homo sapiens) (UniProt Q13526); test: qHTS Validation Assay to Find Inhibitors of Pin1 (AID 504536; active = well fitted inhibition curve with a large enough effect in the polarisation, with a control signal flat, not every such curve was filed as active; the % refers to the polarisation;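 note: 0% = full Pin1 enzyme wells and -100% = no-enzyme wells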)
Procedure, shortened: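 Fluorescence polarization competition: compounds (titration) displace HiFluor-488-labeled Pin1-1b peptide from Pin1 (0.3 uM final) in pH 7.5 HEPES buffer with DTT, 10 min at room temperature; %Activity normalized to no-enzyme wells, curves fitted.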

[13] = target: Phosphoglycerate kinase, glycosomal (Trypanosoma brucei brucei) (UniProt P07378); test: qHTS Validation Assay to Find Inhibitors of Phosphoglycerate Kinase (AID 504547);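 note: control wells lack PGK and mark full inhibition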
Procedure, shortened: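 Compounds are pinned into the substrate/PGK mixture, and GAPDH (100nM final) is added to start the reaction by producing 1,3-BPG. After 60 minutes at room temperature, Kinase-Glo Plus is added and luminescence is measured 10 minutes later.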

[14] = target: Methanococcus maripaludis chaperonin (MmCpn) (UniProt Q6LX38); test: High-Throughput Screening for Modulators of Cytosolic Chaperonin Activity: MmCpn Primary Screen (AID 488978);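 note: 50 nM MmCpn enzyme hydrolysing 30 µM ATP at 37 °C; 0% is about no effect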
Procedure, shortened: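 ATPase activity of 50 nM MmCpn was assayed with 30 uM ATP, 10 minutes at 37C, after a 5 min compound preincubation at room temperature. ADP production was read as HTRF emission at 590 and 665 nm.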

[15] = Validation screen for small molecules that induce genotoxicity in human embryonic kidney (HEK293T) cells expressing luciferase-tagged ELG1 (AID 493106); note: 0% is about no effect
Procedure, shortened: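 Cells were dispensed at 2,000 per well, then 23 nL compound or DMSO was pinned in. After 16 hr at 37 °C and 5% CO2, ONE-Glo reagent was added. Luciferase activity was measured following 30 min at room temperature.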

[16] = target: ATPase family AAA domain-containing protein 5 (Homo sapiens) (UniProt Q96QE3); test: Validation screen for small molecules that inhibit ELG1-dependent DNA repair in human embryonic kidney (HEK293T) cells expressing luciferase-tagged ELG1 (AID 493107);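 note: cells co-treated with the DNA-damaging agent 5-fluorouridine alongside compound; series mostly up to about 46 µM; % is set by controls: 0 for no effect and ±100 for the full control effect; inhibitors lower the ELG1-luciferase luminescence signal; nearly all actives have a fitted effect of over 70% in size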
Procedure, shortened: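 Cells are dispensed in 1536-well format, then 5-fluorouridine and compound are pinned in. After a 16 hr incubation at 37 °C and 5% CO2, ONE-Glo is added and luciferase measured on a CCD imager.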

[17] = target: Galactokinase (Homo sapiens) (UniProt P51570); test: qHTS Validation Assay for Inhibitors of Human Galactokinase (GALK) (AID 493189); note: 0% is about no effect
Procedure, shortened: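 Inhibition was measured as remaining ATP, detected by luciferase luminescence after a 1 h room-temperature reaction. Final conditions: 5 nM GALK, 100 uM galactose, 35 uM ATP, pH 8.0 HEPES buffer.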

[18] = target: Transient receptor potential cation channel subfamily V member 1 (Homo sapiens) (UniProt Q8NER1); test: HTS Assay for Compounds that Act as Enhancers of the Vanilloid Receptor 1 (AID 488979); note: 0% is about no effect
Procedure, shortened: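 TRPV1 cells loaded with Fluo-8 calcium dye; compound added and Ca2+ signal (ex 480/em 520 nm) followed 3 min, then capsaicin at EC20 added and read 2 more min to detect enhancement.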

[19] = target: ATP-dependent 6-phosphofructokinase (Trypanosoma brucei brucei) (UniProt O15648); test: qHTS Assay to Find Inhibitors of T. brucei phosphofructokinase: hit validation (AID 492961);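 note: luminescence reports ADP formed as PFK phosphorylates fructose-6-phosphate with ATP; series mostly up to about 51 µM; % is set by controls: 0 for no effect and ±100 for the full control effect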
Procedure, shortened: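 Inhibition of parasite PFK is measured as reduced ADP formation, quantified via luciferase after ATP depletion. Assay used 0.1 mM ATP, 0.5 mM F6P, 1.25 nM enzyme, 45 min incubation.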

[20] = target: Chromobox protein homolog 1 (Homo sapiens) (UniProt P83916); test: qHTS Validation Assay for Inhibitors of HP1-beta Chromodomain Interactions with Methylated Histone Tails (AID 488953);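 note: loss of AlphaScreen luminescence from HP1-beta binding biotinylated H3K9me3 peptide; series mostly up to about 110 µM; % is set by controls: 0 for no effect and ±100 for the full control effect; nearly all actives have a fitted effect of over 50% in size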
Procedure, shortened: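 Disruption of preformed HP1-beta:H3K9me3 peptide complexes (both 50 nM, PBS pH 7.4 with 0.01% Tween-20) is measured by AlphaScreen after 30 min compound exposure at room temperature, using streptavidin donor and nickel chelate acceptor beads at 10 ug/mL final.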

Sequence of M-phase phosphoprotein 8 (Homo sapiens) (Q99549 whole entry, looked up): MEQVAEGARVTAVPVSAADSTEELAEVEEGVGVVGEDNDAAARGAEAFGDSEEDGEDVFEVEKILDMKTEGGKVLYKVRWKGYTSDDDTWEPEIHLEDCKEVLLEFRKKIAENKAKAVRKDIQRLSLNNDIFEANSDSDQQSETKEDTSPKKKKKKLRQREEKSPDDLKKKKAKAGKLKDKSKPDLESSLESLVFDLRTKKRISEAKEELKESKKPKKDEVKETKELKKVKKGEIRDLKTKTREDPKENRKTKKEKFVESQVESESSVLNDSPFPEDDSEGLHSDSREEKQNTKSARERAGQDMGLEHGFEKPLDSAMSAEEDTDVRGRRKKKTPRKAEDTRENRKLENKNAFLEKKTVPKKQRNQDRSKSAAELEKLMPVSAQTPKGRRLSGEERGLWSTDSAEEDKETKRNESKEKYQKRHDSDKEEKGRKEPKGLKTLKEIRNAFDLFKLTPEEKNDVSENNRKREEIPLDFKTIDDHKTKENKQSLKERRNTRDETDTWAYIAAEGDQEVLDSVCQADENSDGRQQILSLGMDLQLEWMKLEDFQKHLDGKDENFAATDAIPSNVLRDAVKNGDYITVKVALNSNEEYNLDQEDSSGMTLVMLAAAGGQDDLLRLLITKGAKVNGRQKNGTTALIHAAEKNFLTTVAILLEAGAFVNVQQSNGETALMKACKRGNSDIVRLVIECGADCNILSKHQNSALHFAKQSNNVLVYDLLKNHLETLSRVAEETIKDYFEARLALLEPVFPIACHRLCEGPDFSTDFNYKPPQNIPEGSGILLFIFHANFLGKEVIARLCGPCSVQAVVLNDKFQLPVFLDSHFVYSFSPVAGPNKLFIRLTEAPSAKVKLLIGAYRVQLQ
Sequence of Phosphoglycerate kinase, glycosomal (Trypanosoma brucei brucei) (P07378 whole entry, looked up): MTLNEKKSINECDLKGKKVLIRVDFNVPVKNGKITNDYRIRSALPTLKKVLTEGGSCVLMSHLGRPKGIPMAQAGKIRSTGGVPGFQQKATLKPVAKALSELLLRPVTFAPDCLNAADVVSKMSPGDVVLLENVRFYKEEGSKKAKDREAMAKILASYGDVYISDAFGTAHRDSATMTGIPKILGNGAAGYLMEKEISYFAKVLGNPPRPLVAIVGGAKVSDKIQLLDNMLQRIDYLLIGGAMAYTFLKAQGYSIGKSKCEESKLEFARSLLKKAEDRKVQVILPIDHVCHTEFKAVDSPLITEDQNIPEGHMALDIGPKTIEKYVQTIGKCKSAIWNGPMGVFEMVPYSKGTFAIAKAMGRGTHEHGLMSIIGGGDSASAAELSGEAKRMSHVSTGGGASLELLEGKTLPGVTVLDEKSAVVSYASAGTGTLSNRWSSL
Sequence of Methanococcus maripaludis chaperonin (MmCpn) (Q6LX38 1-543): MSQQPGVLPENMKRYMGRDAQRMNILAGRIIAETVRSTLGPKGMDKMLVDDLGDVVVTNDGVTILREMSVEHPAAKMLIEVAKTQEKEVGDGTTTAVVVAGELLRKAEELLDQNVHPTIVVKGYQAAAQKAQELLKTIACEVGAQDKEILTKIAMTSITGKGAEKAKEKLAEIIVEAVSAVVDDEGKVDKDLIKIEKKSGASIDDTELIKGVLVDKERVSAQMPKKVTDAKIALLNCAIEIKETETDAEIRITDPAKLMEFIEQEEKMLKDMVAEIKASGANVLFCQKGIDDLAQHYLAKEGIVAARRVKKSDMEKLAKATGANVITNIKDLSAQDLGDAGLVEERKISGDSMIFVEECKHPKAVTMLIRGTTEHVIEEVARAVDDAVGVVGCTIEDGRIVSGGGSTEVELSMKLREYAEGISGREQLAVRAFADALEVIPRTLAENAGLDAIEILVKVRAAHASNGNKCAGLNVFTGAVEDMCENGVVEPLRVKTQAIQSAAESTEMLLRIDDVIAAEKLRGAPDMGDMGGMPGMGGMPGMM
Sequence of ATP-dependent 6-phosphofructokinase (Trypanosoma brucei brucei) (O15648 whole entry, looked up): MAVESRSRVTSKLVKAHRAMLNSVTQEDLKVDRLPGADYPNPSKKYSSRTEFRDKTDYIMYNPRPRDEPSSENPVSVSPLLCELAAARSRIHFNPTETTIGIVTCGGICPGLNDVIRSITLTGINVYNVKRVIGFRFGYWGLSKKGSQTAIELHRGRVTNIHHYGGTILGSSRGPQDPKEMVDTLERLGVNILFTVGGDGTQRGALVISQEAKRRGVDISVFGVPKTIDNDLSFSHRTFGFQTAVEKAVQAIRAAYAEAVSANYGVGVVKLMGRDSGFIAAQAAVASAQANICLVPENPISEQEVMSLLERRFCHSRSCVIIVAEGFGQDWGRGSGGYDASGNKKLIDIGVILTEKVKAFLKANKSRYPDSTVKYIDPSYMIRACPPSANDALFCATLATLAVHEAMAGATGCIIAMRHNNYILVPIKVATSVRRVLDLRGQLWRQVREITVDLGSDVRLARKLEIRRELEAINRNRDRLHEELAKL
Sequence of Flap endonuclease 1 (Homo sapiens) (P39748 whole entry, looked up): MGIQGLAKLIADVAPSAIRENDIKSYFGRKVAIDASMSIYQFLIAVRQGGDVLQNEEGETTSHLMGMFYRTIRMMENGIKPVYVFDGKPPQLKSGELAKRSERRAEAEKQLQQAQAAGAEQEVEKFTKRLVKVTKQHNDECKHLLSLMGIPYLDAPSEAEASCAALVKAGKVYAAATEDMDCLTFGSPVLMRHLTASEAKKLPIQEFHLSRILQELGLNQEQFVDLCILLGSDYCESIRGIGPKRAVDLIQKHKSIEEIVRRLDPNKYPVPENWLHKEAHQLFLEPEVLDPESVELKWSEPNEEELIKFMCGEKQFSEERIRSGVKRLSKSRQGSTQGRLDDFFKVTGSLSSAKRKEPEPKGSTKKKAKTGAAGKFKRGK
Sequence of ATPase family AAA domain-containing protein 5 (Homo sapiens) (Q96QE3 whole entry, looked up, the tested form may be a part): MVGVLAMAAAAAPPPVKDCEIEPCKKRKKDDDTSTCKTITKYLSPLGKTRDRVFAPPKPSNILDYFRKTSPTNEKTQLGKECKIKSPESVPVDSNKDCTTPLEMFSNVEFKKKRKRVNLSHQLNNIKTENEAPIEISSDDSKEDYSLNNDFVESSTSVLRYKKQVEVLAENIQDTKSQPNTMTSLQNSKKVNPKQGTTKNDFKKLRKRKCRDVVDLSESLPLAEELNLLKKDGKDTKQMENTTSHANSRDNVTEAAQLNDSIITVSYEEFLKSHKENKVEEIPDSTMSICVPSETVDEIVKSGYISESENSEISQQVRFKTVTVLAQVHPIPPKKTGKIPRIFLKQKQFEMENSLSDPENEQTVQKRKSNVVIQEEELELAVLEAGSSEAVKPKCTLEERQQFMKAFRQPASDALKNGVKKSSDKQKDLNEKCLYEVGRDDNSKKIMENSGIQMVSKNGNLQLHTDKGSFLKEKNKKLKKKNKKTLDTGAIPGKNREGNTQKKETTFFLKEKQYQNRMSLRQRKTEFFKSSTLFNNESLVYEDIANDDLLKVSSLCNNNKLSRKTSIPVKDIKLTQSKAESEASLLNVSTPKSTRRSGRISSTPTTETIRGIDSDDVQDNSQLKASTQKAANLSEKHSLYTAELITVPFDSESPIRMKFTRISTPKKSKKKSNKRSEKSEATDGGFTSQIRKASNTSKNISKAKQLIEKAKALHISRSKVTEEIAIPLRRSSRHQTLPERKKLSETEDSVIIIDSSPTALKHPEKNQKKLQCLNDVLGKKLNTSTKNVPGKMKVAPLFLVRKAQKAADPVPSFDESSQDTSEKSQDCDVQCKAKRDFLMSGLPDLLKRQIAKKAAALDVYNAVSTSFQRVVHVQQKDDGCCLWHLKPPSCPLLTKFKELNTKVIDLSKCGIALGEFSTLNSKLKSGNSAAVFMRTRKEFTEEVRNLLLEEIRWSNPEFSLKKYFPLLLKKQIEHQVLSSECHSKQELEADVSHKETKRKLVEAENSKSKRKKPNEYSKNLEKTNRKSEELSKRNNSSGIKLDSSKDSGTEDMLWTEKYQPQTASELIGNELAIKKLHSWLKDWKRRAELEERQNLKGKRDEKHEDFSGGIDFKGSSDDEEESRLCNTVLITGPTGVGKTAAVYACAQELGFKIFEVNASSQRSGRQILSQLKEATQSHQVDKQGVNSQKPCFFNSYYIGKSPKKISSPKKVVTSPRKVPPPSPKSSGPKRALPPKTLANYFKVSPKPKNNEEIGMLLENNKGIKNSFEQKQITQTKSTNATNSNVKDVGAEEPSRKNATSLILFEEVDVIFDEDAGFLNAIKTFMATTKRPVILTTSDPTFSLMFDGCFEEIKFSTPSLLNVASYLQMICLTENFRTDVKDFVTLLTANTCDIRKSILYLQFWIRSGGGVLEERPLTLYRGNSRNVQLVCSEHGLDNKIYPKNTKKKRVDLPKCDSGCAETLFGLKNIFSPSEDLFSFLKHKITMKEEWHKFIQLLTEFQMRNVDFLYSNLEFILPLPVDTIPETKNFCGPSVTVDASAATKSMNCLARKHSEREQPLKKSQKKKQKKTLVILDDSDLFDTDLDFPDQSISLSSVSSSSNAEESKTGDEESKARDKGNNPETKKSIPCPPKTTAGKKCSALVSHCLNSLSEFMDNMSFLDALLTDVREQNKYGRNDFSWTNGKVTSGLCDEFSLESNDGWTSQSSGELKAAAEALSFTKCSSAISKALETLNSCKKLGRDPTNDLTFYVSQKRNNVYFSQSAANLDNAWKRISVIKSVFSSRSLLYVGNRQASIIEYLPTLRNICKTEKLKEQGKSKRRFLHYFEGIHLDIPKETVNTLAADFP
Sequence of Peptidyl-prolyl cis-trans isomerase NIMA-interacting 1 (Homo sapiens) (Q13526 whole entry, looked up): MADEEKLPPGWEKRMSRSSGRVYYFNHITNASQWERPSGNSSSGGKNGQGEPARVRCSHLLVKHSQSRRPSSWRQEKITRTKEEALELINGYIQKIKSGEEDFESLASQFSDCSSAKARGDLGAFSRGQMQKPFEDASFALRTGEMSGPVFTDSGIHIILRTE
Sequence of Chromobox protein homolog 1 (Homo sapiens) (P83916 whole entry, looked up): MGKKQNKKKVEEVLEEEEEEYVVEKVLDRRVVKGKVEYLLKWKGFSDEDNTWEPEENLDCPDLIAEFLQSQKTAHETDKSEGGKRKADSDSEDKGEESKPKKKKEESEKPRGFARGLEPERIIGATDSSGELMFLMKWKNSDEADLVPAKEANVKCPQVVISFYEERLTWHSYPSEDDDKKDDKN

COc1cc(C(=O)OCCCN2CCCN(CCCOC(=O)c3cc(OC)c(OC)c(OC)c3)CC2)cc(OC)c1OC
inactive: Potency [1] | Potency [2] | Potency [3] | outcome [4] | Potency [5] | Potency [6] | Potency [7] | activation [8] 0.688% | Potency [9] | outcome [10] | outcome [11] | outcome [12] | outcome [13]
-0.03%: viability change [9]

CCCN1C[C@H](CSC)C[C@@H]2c3cccc4[nH]cc(c34)C[C@H]21
2.56%: viability change [9]
inactive: Potency [1] | Potency [2] | Potency [3] | outcome [14] | outcome [4] | Potency [5] | Potency [6] | Potency [15] | Potency [16] | activation [8] 1.44% | Potency [9] | outcome [10] | outcome [17] | outcome [11] | outcome [12] | outcome [13]

CCCC(C(=O)OCCN(CC)CC)(c1ccccc1)c1ccccc1
-7.4%: viability change [9]
inactive: Potency [1] | Potency [2] | Potency [3] | outcome [14] | outcome [18] | outcome [4] | Potency [5] | Potency [6] | Potency [7] | Potency [15] | Potency [9] | outcome [10] | outcome [11] | outcome [12] | outcome [13]

c1cc(CN2CCCCC2)cc(OCCCNc2nc3ccccc3s2)c1
inactive: Potency [1] | Potency [2] | Potency [3] | outcome [14] | outcome [4] | Potency [5] | Potency [6] | outcome [19] | Potency [15] | Potency [16] | Potency [9] | outcome [10] | outcome [17] | outcome [12] | outcome [13]
-17%: viability change [9]

CC(=O)Oc1cc(C(C)C)c(OCCN(C)C)cc1C
inactive: Potency [1] | Potency [2] | Potency [3] | Potency [20] | outcome [4] | Potency [5] | Potency [7] | outcome [19] | Potency [16] | Potency [9] | outcome [10] | outcome [11] | outcome [12] | outcome [13]
-6.98%: viability change [9]

OCCN1CCN(CCCN2c3ccccc3C=Cc3ccccc32)CC1
4.92%: viability change [9]
active: Potency [7] 11.2 µM
inactive: Potency [1] | Potency [2] | Potency [3] | outcome [14] | outcome [18] | outcome [4] | Potency [5] | Potency [6] | Potency [16] | Potency [9] | outcome [10] | outcome [17] | outcome [11] | outcome [12] | outcome [13]

COc1ccc2c(c1OC)C(=O)O[C@@H]2[C@H]1c2c(cc3c(c2OC)OCO3)CCN1C
inactive: Potency [1] | Potency [2] | Potency [3] | Potency [5] | Potency [6] | Potency [7] | Potency [15] | Potency [16] | outcome [10] | outcome [12] | outcome [13]

O=C(O)CCCCCCCC(=O)O
inactive: Potency [1] | Potency [2] | Potency [3] | Potency [20] | outcome [4] | Potency [5] | Potency [6] | Potency [7] | Potency [15] | Potency [16] | Potency [9] | outcome [10] | outcome [17] | outcome [11] | outcome [12] | outcome [13]
9.01%: viability change [9]

Cc1cc(C)c(/C=C2\C(=O)Nc3ccccc32)[nH]1
inactive: Potency [1] | Potency [2] | outcome [4] | Potency [6] | Potency [7] | outcome [19] | outcome [10] | outcome [17] | outcome [13]
active: Potency [5] 15.8 µM
7.94 µM (active) and inactive: Potency [3]
